In PubChem BioAssay (Tox21) one finds Potency and max response data, which are given here for 7 compounds.

The nature of experiment [1]: qHTS RealTime-Glo MT Cell Viability Assay in HepG2 cells - 40 hour (AID 1224870). Also: nearly all actives have a fitted effect of over 50% in size. The procedure, abridged: (§1)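 Real-time viability: cells seeded at 600 per well together with NanoLuc and cell-permeant prosubstrate, compounds added after 5 h incubation. Luminescence tracked at 0, 8, 16, 24, 32 and 40 h of exposure.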
A short description of experiment [2]: A CellTox Green Cytotoxicity Assay to monitor cytotoxicity in HEK293 cells - 40 hour (AID 1224871). Also: nearly all actives have a fitted effect of over 45% in size. Also: potency is read from the fitted curve at half-maximal effect. The procedure, abridged:
(§2)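 Homogeneous no-lysis format: HEK293 cell suspension mixed with CellTox Green reagent, seeded, incubated 5 h at 37 C/5% CO2, then dosed by pintool with compound in DMSO.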

Experiment [3] in a line: qHTS RealTime-Glo MT Cell Viability Assay in HEK293 cells - 16 hour (AID 1224872). Also: top concentration of the series differs between compounds; nearly all actives have a fitted effect of over 50% in size. The procedure, abridged: (§3)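 HEK293 cells were seeded at 600 cells/well together with NanoLuc luciferase and cell-permeant prosubstrate, preincubated 5 h at 37 C/5% CO2, then given compound in DMSO by pintool. Luminescence from viable-cell prosubstrate reduction was read repeatedly over 40 h.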

Experiment [4] in a line: qHTS RealTime-Glo MT Cell Viability Assay in HepG2 cells - 8 hour (AID 1224873). Also: nearly all actives have a fitted effect of over 55% in size. The procedure, abridged:
as §1
For orientation: Quantitative high-throughput screening tests each substance at several concentrations.

Experiment [5] in a line: qHTS RealTime-Glo MT Cell Viability Assay in HEK293 cells - 40 hour (AID 1224874). Also: nearly all actives have a fitted effect of over 50% in size. The note with it: RealTime-Glo luminescence; max response: hits give low values. The procedure, abridged: (§4)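 Measured as luminescence from the same continuously cultured HEK293 wells at successive time points (0, 8, 16, 24, 32, 40 h) after compound addition. Reagent present from seeding; dosing at 5 h; incubation 37 C.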

The nature of experiment [6]: A CellTox Green Cytotoxicity Assay to monitor cytotoxicity in HEK293 cells - 24 hour (AID 1224875). Also: series mostly up to about 77 µM; nearly all actives have a fitted effect of over 45% in size. Summed up:
as §2

Experiment [7] in a line: A CellTox Green Cytotoxicity Assay to monitor cytotoxicity in HepG2 cells - 16 hour (AID 1224876). Also: nearly all actives have a fitted effect of over 45% in size. The procedure, abridged: (§5)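 Fluorescent DNA-binding dye, 600 HepG2 cells/well, 5 h preincubation then compound in DMSO; same plates read at 0–40 h, 37 C.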
Experiment [8] is described as follows: qHTS RealTime-Glo MT Cell Viability Assay in HepG2 cells - 32 hour (AID 1224877). Also: nearly all actives have a fitted effect of over 55% in size. The procedure, abridged:
(§6)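 HepG2 cells were seeded at 600 cells/well together with NanoLuc luciferase and a cell-permeant prosubstrate, preincubated 5 h at 37 C/5% CO2, then pin-dosed with compounds in DMSO. Nonlytic luminescence from viable cells was read at each time point.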

Experiment [9] is described as follows: A CellTox Green Cytotoxicity Assay to monitor cytotoxicity in HepG2 cells - 24 hour (AID 1224878). Also: nearly all actives have a fitted effect of over 45% in size. Summed up: as §5
Experiment [10] in a line: A CellTox Green Cytotoxicity Assay to monitor cytotoxicity in HepG2 cells - 40 hour (AID 1224879). Also: nearly all actives have a fitted effect of over 40% in size. The procedure, abridged: as §5
Experiment [11] in a line: qHTS RealTime-Glo MT Cell Viability Assay in HEK293 cells - 0 hour (AID 1224880). The procedure, abridged:
as §4

Experiment [12] in a line: A CellTox Green Cytotoxicity Assay to monitor cytotoxicity in HepG2 cells - 0 hour (AID 1224882). Also: nearly all actives have a fitted effect of over 35% in size. The procedure, abridged: as §5
A short description of experiment [13]: A CellTox Green Cytotoxicity Assay to monitor cytotoxicity in HepG2 cells - 32 hour (AID 1224883). Also: nearly all actives have a fitted effect of over 50% in size. The procedure, abridged:
as §5

Experiment [14] in a line: qHTS RealTime-Glo MT Cell Viability Assay in HepG2 cells - 16 hour (AID 1224885). Also: nearly all actives have a fitted effect of over 50% in size. The procedure, abridged: as §6
Experiment [15] in a line: qHTS RealTime-Glo MT Cell Viability Assay in HEK293 cells - 24 hour (AID 1224886). Summed up:
as §3

Experiment [16] can be described thus: qHTS RealTime-Glo MT Cell Viability Assay in HEK293 cells - 8 hour (AID 1224887). Summed up: as §4
Experiment [17] is described as follows: A CellTox Green Cytotoxicity Assay to monitor cytotoxicity in HEK293 cells - 16 hour (AID 1224888). Also: nearly all actives have a fitted effect of over 35% in size. Summed up:
as §2

A short description of experiment [18]: qHTS RealTime-Glo MT Cell Viability Assay in HepG2 cells - 0 hour (AID 1224889). Also: nearly all actives have a fitted effect of over 50% in size. Summed up: as §6
Experiment [19] can be described thus: A CellTox Green Cytotoxicity Assay to monitor cytotoxicity in HEK293 cells - 32 hour (AID 1224881). Also: nearly all actives have a fitted effect of over 40% in size. The procedure, abridged: as §2
Experiment [20] in a line: A CellTox Green Cytotoxicity Assay to monitor cytotoxicity in HEK293 cells - 8 hour (AID 1224884). Also: nearly all actives have a fitted effect of over 35% in size. The procedure, abridged: as §2

Each structure is given as a SMILES string. Values joined by “and” are separate entries in the source; they are usually repeats but may differ in a detail not shown here. Equal values may be shown once. Values without a mark were called inactive. Inconclusive results are not listed. Active and inactive are the calls of the source. Calls follow the shape of the dose curve; as a rule, active = well fitted curve in the direction sought with a large enough effect in the repeat runs; inconclusive = weak or mixed curves; inactive = no such curve, though single readings can be large; an effect the other way counts as inactive or inconclusive.
% is scaled to controls: 0 for no effect and ±100 for the full control effect.

Consider `c1ccc2c(c1)CCc1ccccc1N2`, for which the Potency result in experiment [1], in experiment [3], in experiment [4], in experiment [6], in [7] and in experiment [8] was “inactive” each time. Also, the Potency entry in experiment [9], in experiment [10], in experiment [11], in [12], in experiment [13] and in experiment [14] was “inactive” in each case. The Potency entry in experiment [15], in experiment [16], in experiment [17] and in experiment [18] was “inactive” each time. The Potency in experiment [2] was 49.2 µM (active). In addition, the max response in experiment [5] was -22.1% and -5.28%.

For the compound `CC1(C)[C@H](C(=O)O)N2C(=O)C[C@H]2S1(=O)=O`, the Potency entry in [1], in experiment [2], in experiment [3], in [4], in experiment [6] and in [7] was “inactive” in each case. Further, the Potency result in experiment [8], in experiment [10], in [11], in experiment [19], in experiment [12] and in experiment [13] was “inactive” each time. The Potency entry in [20], in [14], in experiment [15], in [16], in [17] and in experiment [18] was “inactive” throughout. Also, the max response in [5] is 1.99%.

Regarding `CO[C@]1(NC(=O)CSC(F)F)C(=O)N2C(C(=O)O)=C(CSc3nnnn3CCO)CO[C@H]21`, the Potency result in experiment [1], in experiment [2], in experiment [3], in experiment [4], in [6] and in experiment [7] was “inactive” throughout. The Potency entry in experiment [8], in experiment [10], in [11], in experiment [19], in experiment [12] and in experiment [13] was “inactive” in each case. The Potency entry in experiment [20], in experiment [14], in [15], in experiment [16] and in [17] was “inactive” in each case. The max response in [5] was 21.2%.

`Cc1cscn1`: the Potency entry in [1], in [2], in experiment [3], in experiment [4], in [6] and in experiment [7] was “inactive” each time. In addition, the Potency result in experiment [8], in [9], in experiment [11], in experiment [19], in experiment [12] and in [13] was “inactive” each time. Besides, the Potency result in experiment [20], in experiment [14], in experiment [15], in experiment [16], in [17] and in experiment [18] was “inactive” each time. In experiment [5], the max response is 11.3%.

As for `CCn1cc(C(=O)O)c(=O)c2cc(F)c(N3CCNCC3)cc21`, the Potency entry in [1], in experiment [2], in experiment [3], in experiment [4], in experiment [6] and in [7] was “inactive” in each case. The Potency entry in experiment [8], in experiment [9], in experiment [11], in experiment [12], in experiment [13] and in experiment [20] was “inactive” throughout. The Potency entry in experiment [14], in [15], in experiment [16] and in [17] was “inactive” throughout. Further, in experiment [5], the max response is 11.4%.

In the case of `Cc1[nH]cnc1CN1CCc2c(c3ccccc3n2C)C1=O`, the Potency entry in experiment [1], in [2], in [3], in experiment [4], in experiment [6] and in experiment [7] was “inactive” in each case. Also, the Potency result in experiment [8], in [9], in experiment [11], in experiment [19], in experiment [12] and in experiment [13] was “inactive” each time. In addition, the Potency entry in experiment [20], in experiment [14], in experiment [15], in experiment [16] and in experiment [17] was “inactive” in each case. Besides, the max response in [5] is -24.4%.

Turning to `CC1(C)[C@@H](OC(=O)CCC(=O)O)CC[C@]2(C)[C@H]3C(=O)C=C4[C@@H]5C[C@@](C)(C(=O)O)CC[C@]5(C)CC[C@@]4(C)[C@]3(C)CC[C@@H]12`, the Potency result in experiment [1], in experiment [2], in experiment [3], in [4], in experiment [6] and in experiment [7] was “inactive” in each case. Further, the Potency entry in experiment [8], in [9], in experiment [11], in experiment [19], in [12] and in experiment [13] was “inactive” in each case. Besides, the Potency result in experiment [20], in experiment [14], in [15], in experiment [16], in [17] and in experiment [18] was “inactive” each time. Moreover, the max response in experiment [5] is 10.8%.
